HSP90 inh: HSP90 inhibitors, primary screen, cell lysate, luminescence. Rabbit reticulocyte lysate, luciferase refolding luminescence, 3 h. inhibition, % at 5.6 µM. actives 0.91% (n = 290,000);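 active means inhibition above the screen-wide mean plus 3 SD, computed separately per campaign, cut at about 16% in these data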;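 further: 0% = DMSO wells and 100% = 60 µM geldanamycin wells; inhibitors lower the luminescence because luciferase stays unfolded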
HSF1 inhib: HSF1 inhibitors in luciferase reporter cells, primary screen, cell-based, NIH3T3, luminescence. NIH3T3-HGL HSE-luciferase, MG132-induced, luminescence 8 h; hits give low values. activity change, negative = inhibition, % at 7.5 µM (by protocol). actives 0.77% (n = 300,000). AID 2098, 2009;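 active means more than half of replicate wells show activity change below -50%, luminescence cut by over half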;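 further: luciferase reports HSF-1 transcriptional activity via heat shock element; 0% = median of DMSO wells and -100% = zero luminescence signal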
GAA850 FXN act: FXN promoter activators, primary screen, cell-based, luciferase luminescence, HEK293 lucGAA850; HEK293 lucGAA850 FXN promoter luciferase reporter, 24 h; percent of 10 µM SAHA response; activation, % at 6 µM; actives 0.56% (n = 360,000);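 active means activation above the average of all compounds screened plus 3 SD, cutoff fixed separately per campaign, cut at about 7.5% in these data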;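 further: 0% = DMSO wells and 100% = 10 µM SAHA wells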
NR0B1 inh: DAX1 (NR0B1) inhibitors, primary screen, cell-based, HEK293, Gal4-DAX1, luciferase luminescence; inhibition, % at 6.75 µM; HEK293 Gal4-DAX1 luciferase reporter; actives 0.99% (n = 340,000); Nuclear receptor subfamily 0 group B member 1 (Homo sapiens), P51843;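 active means inhibition above the mean over all tested compounds plus 3 SD, cut at about 4.2% in these data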;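 further: 0% = DAX1-transfected cells with DMSO and 100% = empty-vector control cells with DMSO; inhibition shows as a rise in luminescence from relieved DAX1 repression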
Target sequence (P51843 207-470 limits assumed): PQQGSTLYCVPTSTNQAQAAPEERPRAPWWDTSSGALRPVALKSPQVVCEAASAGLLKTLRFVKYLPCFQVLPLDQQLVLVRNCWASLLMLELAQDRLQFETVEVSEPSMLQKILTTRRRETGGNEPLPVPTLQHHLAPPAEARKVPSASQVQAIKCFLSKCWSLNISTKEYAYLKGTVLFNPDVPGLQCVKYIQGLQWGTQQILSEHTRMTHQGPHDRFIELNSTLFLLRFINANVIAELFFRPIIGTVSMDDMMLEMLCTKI
HSF1 activator: HSF-1 activators, primary screen, NIH3T3-HGL cells, MG132 stress, luminescence, single point. NIH3T3-HGL HSF-1 luciferase reporter, 8 h; 100% = twice DMSO control signal. activation, % at 9 µM. actives 1.7% (n = 300,000). AID 504408, 2011;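 active means mean replicate activation of at least 50% with a set share of replicates each reaching 50%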;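 further: 0% = median of the neutral control wells and 100% = twice that signal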
AHR activator: AHR activators, primary screen, cell-based, luminescence, luciferase reporter, human | AHR-responsive luciferase reporter cells | actives 2.5% (n = 320,000) | activation, % at 5 µM | AID 2796, 2010; in the data active means activation above about 47%;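 further: 0% = vehicle wells and 100% = reference agonist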
AHR act cf: AHR activators, confirmation, cell-based, luminescence, luciferase reporter, human; shares compounds with AHR activator; human cells, AHR-responsive luciferase reporter; activation, % at 9 µM; actives 87% (n = 2,300); in the data active means activation above about 49%;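 further: HepG2 hepatoma cells carrying a DRE-driven firefly luciferase reporter; 0% = vehicle wells and 100% = reference agonist wells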
PXR act counter: human PXR activators, counter-screen for AHR activator project, cell-based, luciferase luminescence; cell-based PXR reporter; activation, % at 11.6 µM; AID 434939, 2010; actives 88% (n = 2,300); shares compounds with AHR activator; in the data active means activation above about 11%;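 further: human hepatoma DPX-2 cells expressing full-length human PXR; 0% = DMSO and 100% = reference agonist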
* hit, by the source's call. Sampled rows, rich in hits. Any-hit rate of the full collection: about 5.9%.

Results for O=C(Nc1cccc(-c2nc3cc(Cl)ccc3o2)c1)C1CCCO1 (stereo not given) ?
HSP90 inh: -3; GAA850 FXN act: 3; NR0B1 inh: 1; AHR activator: 118*; AHR act cf: 126*

Results for CCN(CC)c1ccc(/C=N/N(c2ccccc2)c2ccccc2)c(O)c1 ?
HSP90 inh: 4; HSF1 inhib: -17; GAA850 FXN act: 2; NR0B1 inh: 0; HSF1 activator: -34; AHR activator: 94*; AHR act cf: 90*; PXR act counter: 97*

Results for COc1ccc(/C=N/NC(=O)c2nc(Cl)c(Cl)c(N)c2Cl)cc1COc1ccccc1F ?
HSP90 inh: -1; HSF1 inhib: -33; GAA850 FXN act: 6; NR0B1 inh: 1; HSF1 activator: -47; AHR activator: 116*; AHR act cf: 99*; PXR act counter: 105*

What do the screens show for `CNC(=O)c1oc(-c2ccc(Cl)cc2)nc1C`?
HSP90 inh: 0; HSF1 inhib: 2; GAA850 FXN act: 3; NR0B1 inh: 2; HSF1 activator: 0; AHR activator: -2

How did Cc1ccc(NCCC(=O)c2cccs2)cc1Cl do in these assays?
HSP90 inh: -1; HSF1 inhib: 25; GAA850 FXN act: 2; NR0B1 inh: 1; HSF1 activator: inconclusive; AHR activator: 86*; AHR act cf: 69*; PXR act counter: 12*

What do the screens show for `O=C(Nc1ccon1)Nc1cc(Cl)ccc1Cl`?
HSP90 inh: -2; HSF1 inhib: 1; GAA850 FXN act: -1; NR0B1 inh: 0; HSF1 activator: 2; AHR activator: 122*; AHR act cf: 101*; PXR act counter: 11*

How did Cc1ccc2oc(=O)c3cc(C(=O)N4CCN(C)CC4)sc3c2c1 do in these assays?
HSP90 inh: -7; HSF1 inhib: 5; GAA850 FXN act: 1; NR0B1 inh: -1; HSF1 activator: 16; AHR activator: 5

How did COC(=O)c1ccc(/C=C/c2ccc3cccc(OC)c3n2)cc1 do in these assays?
HSP90 inh: -2; HSF1 inhib: 5; GAA850 FXN act: 5; NR0B1 inh: -2; HSF1 activator: -4; AHR activator: 2

Results for COc1ccc(N=Cc2c(O)[nH]c3ccccc23)cc1 ?
HSP90 inh: -2; HSF1 inhib: 40; GAA850 FXN act: 3; NR0B1 inh: 1; HSF1 activator: 63*; AHR activator: 129*; AHR act cf: 67*; PXR act counter: 18*

How did O=C(NCc1ccccc1Cl)C(=O)NCC(c1ccco1)N1CCOCC1 (stereo not given) do in these assays?
HSP90 inh: 1; HSF1 inhib: -8; GAA850 FXN act: 1; NR0B1 inh: -1; HSF1 activator: -3; AHR activator: -1

What do the screens show for `CN1/C(=C/C(=O)C2CCC2)Sc2ccccc21`?
HSP90 inh: -4; HSF1 inhib: -6; GAA850 FXN act: 3; NR0B1 inh: 0; HSF1 activator: -14; AHR activator: 138*; AHR act cf: 138*; PXR act counter: 23*

What do the screens show for `COc1ccc(N2CCN(c3cc(C)c4ccc(O)cc4n3)CC2)cc1`?
HSP90 inh: -6; HSF1 inhib: 4; GAA850 FXN act: -1; NR0B1 inh: 0; HSF1 activator: 27; AHR activator: 132*; AHR act cf: 71*

Results for Cc1ccc(C(C(=O)NCc2ccc(F)cc2)N(CCCO)C(=O)C2COc3ccccc3O2)o1 (stereo not given) ?
HSP90 inh: 0; HSF1 inhib: 0; GAA850 FXN act: -1; NR0B1 inh: -1; HSF1 activator: -2; AHR activator: -1

Results for COc1ccccc1NC(=O)C1CCN(S(=O)(=O)c2cccs2)CC1 ?
GAA850 FXN act: 1; NR0B1 inh: 0; AHR activator: 3

Results for CCC(=O)N1C(C(=O)O)CSC1c1ccc(OC)cc1 (stereo not given) ?
HSP90 inh: -1; HSF1 inhib: -5; GAA850 FXN act: 0; NR0B1 inh: 3; HSF1 activator: -10; AHR activator: 0

Results for COc1cccc(NC(=O)/C=C/c2ccc([N+](=O)[O-])cc2)c1 ?
HSP90 inh: 1; HSF1 inhib: 5; GAA850 FXN act: 5; NR0B1 inh: 0; HSF1 activator: -11; AHR activator: 88*; AHR act cf: 91*; PXR act counter: 25*

How did CNC(=O)c1cccnc1Nc1cccc(C(F)(F)F)c1 do in these assays?
HSP90 inh: 3; GAA850 FXN act: 7; NR0B1 inh: 0; AHR activator: 120*; AHR act cf: 105*; PXR act counter: 15*

What do the screens show for `CCc1cc(-c2[nH]ncc2-c2ccc(OC)cc2)c(O)cc1O`?
HSP90 inh: 1; HSF1 inhib: -34; GAA850 FXN act: 0; NR0B1 inh: -1; HSF1 activator: -32; AHR activator: 31

How did Cc1nc(NCCc2ccc(F)cc2)c(C#N)c(C)c1[N+](=O)[O-] do in these assays?
HSP90 inh: -1; HSF1 inhib: 20; GAA850 FXN act: 3; NR0B1 inh: 1; HSF1 activator: 51*; AHR activator: 108*; AHR act cf: 113*; PXR act counter: 24*

Results for S=C(Nc1ccc(Oc2ccccc2)cc1)NC1CCCCCC1 ?
HSP90 inh: -1; HSF1 inhib: -5; GAA850 FXN act: 2; NR0B1 inh: -1; HSF1 activator: 0; AHR activator: 1

How did CC(=O)c1ccc(Nc2nc(-c3sc(C)nc3C)cs2)cc1 do in these assays?
GAA850 FXN act: -4; NR0B1 inh: -4

How did O=C(Nc1cccc(S(=O)(=O)N2CCOCC2)c1)c1cc(S(=O)(=O)N2CCOCC2)c(Cl)cc1Cl do in these assays?
GAA850 FXN act: -2; NR0B1 inh: -1

Results for Nc1nc(-c2ccccc2)c(N=Nc2ccc(Cl)cc2)s1 ?
HSP90 inh: 3; HSF1 inhib: 5; GAA850 FXN act: 5; NR0B1 inh: -1; HSF1 activator: -3; AHR activator: 120*; AHR act cf: 88*; PXR act counter: 14*
